{
  "source": "PubChem BioAssay (NCATS)",
  "note": "The source made the active and inactive calls. The call rests on the fitted dose curve; in most records, active means well fitted curve in the direction sought with a large enough effect; inconclusive means small, poorly fitted or top-dose-only effect, or another doubt; inactive means no such curve, though single readings can be large; an effect the other way counts as inactive or inconclusive.",
  "data": [
    {"assay": "Cellular Toxicity (caspase-3) HUV-EC-C (AID 656)", "settings": "HUV-EC-C cells, caspase-3 activation (apoptosis), vehicle = 0, 100 µM tamoxifen = 100%; series mostly up to 92.2 µM", "in_short": "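HUV-EC-C cells (1000/well) in complete medium, compound-treated 16 h at 37 °C; caspase-3/7 activity read by Caspase-Glo 3/7 luminescence. Normalized to DMSO (basal) and 100 uM tamoxifen (100%); AC50 from Hill-equation concentration-response fits.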", "values": [
      {"smiles": "O=C(O)COc1ccc(Cl)cc1Cl", "outcome": "inactive"},
      {"smiles": "ClC1=C(Cl)C2(Cl)C3C4C=CC(C4)C3C1(Cl)C2(Cl)Cl", "note": "(centres undefined)", "outcome": "inactive"},
      {"smiles": "O=S1OCC2C(CO1)C1(Cl)C(Cl)=C(Cl)C2(Cl)C1(Cl)Cl", "note": "(centres undefined)", "outcome": "inactive"},
      {"smiles": "c1ccc(N=Nc2ccccc2)cc1", "outcome": "inactive"},
      {"smiles": "CCOCN(C(=O)CCl)c1c(C)cccc1CC", "outcome": "inactive"},
      {"smiles": "CNC(=O)O/N=C/C(C)(C)SC", "outcome": "inactive"},
      {"smiles": "CCNc1nc(Cl)nc(NC(C)C)n1", "outcome": "inactive"},
      {"smiles": "C=CCc1ccc(OC)cc1", "outcome": "inactive"},
      {"smiles": "ClC1=C(Cl)C2(Cl)C3C(Cl)C=CC3C1(Cl)C2(Cl)Cl", "note": "(centres undefined)", "outcome": "inactive"},
      {"smiles": "ClC1=C(Cl)C2(Cl)C3C4CC(C5OC45)C3C1(Cl)C2(Cl)Cl", "note": "(centres undefined)", "outcome": "inactive"},
      {"smiles": "ClC(Cl)=C(c1ccc(Cl)cc1)c1ccc(Cl)cc1", "outcome": "inactive"},
      {"smiles": "CCc1cccc(CC)c1N(COC)C(=O)CCl", "outcome": "inactive"},
      {"smiles": "C/C=C/c1ccc2c(c1)OCO2", "outcome": "inactive"},
      {"smiles": "C=CCc1ccc2c(c1)OCO2", "outcome": "inactive"},
      {"smiles": "COP(=S)(OC)Oc1ccc([N+](=O)[O-])cc1", "outcome": "inactive"}
    ]},
    {"assay": "Cellular Toxicity (caspase-3) SHSY5Y (AID 657)", "settings": "SH-SY5Y caspase-3 activation, DMSO zero, 10 µM staurosporine = 100%; series mostly up to 91.7 µM", "in_short": "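SH-SY5Y human neuroblastoma cells, 1500/well, exposed to compound for 16 hours at 37 °C in complete medium. Caspase-3/7 activity read by Caspase-Glo luminescence after 1 hr at room temperature, normalized to DMSO and 10 uM staurosporine; AC50 from Hill fit.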", "values": [
      {"smiles": "O=C(O)COc1ccc(Cl)cc1Cl", "outcome": "inactive"},
      {"smiles": "ClC1=C(Cl)C2(Cl)C3C4C=CC(C4)C3C1(Cl)C2(Cl)Cl", "note": "(centres undefined)", "outcome": "inactive"},
      {"smiles": "c1ccc(N=Nc2ccccc2)cc1", "outcome": "inactive"},
      {"smiles": "CCOCN(C(=O)CCl)c1c(C)cccc1CC", "outcome": "inactive"},
      {"smiles": "CNC(=O)O/N=C/C(C)(C)SC", "outcome": "inactive"},
      {"smiles": "CCNc1nc(Cl)nc(NC(C)C)n1", "outcome": "inactive"},
      {"smiles": "C=CCc1ccc(OC)cc1", "outcome": "inactive"},
      {"smiles": "ClC1=C(Cl)C2(Cl)C3C(Cl)C=CC3C1(Cl)C2(Cl)Cl", "note": "(centres undefined)", "outcome": "inactive"},
      {"smiles": "ClC1=C(Cl)C2(Cl)C3C4CC(C5OC45)C3C1(Cl)C2(Cl)Cl", "note": "(centres undefined)", "outcome": "inactive"},
      {"smiles": "ClC(Cl)=C(c1ccc(Cl)cc1)c1ccc(Cl)cc1", "outcome": "inactive"},
      {"smiles": "CCc1cccc(CC)c1N(COC)C(=O)CCl", "outcome": "inactive"},
      {"smiles": "C/C=C/c1ccc2c(c1)OCO2", "outcome": "inactive"},
      {"smiles": "C=CCc1ccc2c(c1)OCO2", "outcome": "inactive"},
      {"smiles": "COP(=S)(OC)Oc1ccc([N+](=O)[O-])cc1", "outcome": "inactive"}
    ]},
    {"assay": "Cellular Toxicity (caspase-3) BJ (AID 658)", "settings": "BJ fibroblasts, luminescence, normalized: DMSO 0%, staurosporine 100%; series mostly up to 91.7 µM", "in_short": "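BJ human foreskin fibroblasts, 1000 cells/well, treated 16 hours at 37 °C in complete medium; caspase 3/7 activity by Caspase-Glo luminescence after 1 hr at room temperature. Normalized to DMSO and 10 uM staurosporine; AC50 from Hill fits.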", "values": [
      {"smiles": "O=C(O)COc1ccc(Cl)cc1Cl", "outcome": "inactive"},
      {"smiles": "ClC1=C(Cl)C2(Cl)C3C4C=CC(C4)C3C1(Cl)C2(Cl)Cl", "note": "(centres undefined)", "outcome": "inactive"},
      {"smiles": "O=S1OCC2C(CO1)C1(Cl)C(Cl)=C(Cl)C2(Cl)C1(Cl)Cl", "note": "(centres undefined)", "outcome": "inactive"},
      {"smiles": "c1ccc(N=Nc2ccccc2)cc1", "outcome": "inactive"},
      {"smiles": "CCOCN(C(=O)CCl)c1c(C)cccc1CC", "outcome": "inactive"},
      {"smiles": "CNC(=O)O/N=C/C(C)(C)SC", "outcome": "inactive"},
      {"smiles": "CCNc1nc(Cl)nc(NC(C)C)n1", "outcome": "inactive"},
      {"smiles": "C=CCc1ccc(OC)cc1", "outcome": "inactive"},
      {"smiles": "ClC1=C(Cl)C2(Cl)C3C(Cl)C=CC3C1(Cl)C2(Cl)Cl", "note": "(centres undefined)", "outcome": "inactive"},
      {"smiles": "ClC1=C(Cl)C2(Cl)C3C4CC(C5OC45)C3C1(Cl)C2(Cl)Cl", "note": "(centres undefined)", "outcome": "inactive"},
      {"smiles": "ClC(Cl)=C(c1ccc(Cl)cc1)c1ccc(Cl)cc1", "outcome": "inactive"},
      {"smiles": "CCc1cccc(CC)c1N(COC)C(=O)CCl", "outcome": "inactive"},
      {"smiles": "C/C=C/c1ccc2c(c1)OCO2", "outcome": "inactive"},
      {"smiles": "C=CCc1ccc2c(c1)OCO2", "outcome": "inactive"},
      {"smiles": "COP(=S)(OC)Oc1ccc([N+](=O)[O-])cc1", "outcome": "inactive"}
    ]},
    {"assay": "Cellular Toxicity (caspase-3) MRC-5 (AID 659)", "settings": "MRC-5 cells, luminescence, normalized: DMSO 0%, 10 µM staurosporine 100%; series mostly up to 91.7 µM", "in_short": "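MRC-5 human normal lung fibroblasts, 1500 cells/well, treated 16 h at 37 °C in complete medium. Caspase 3/7 measured by Caspase-Glo luminescence after 1 h at room temperature. Normalized to DMSO and 10 uM staurosporine; AC50 from Hill fit.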", "values": [
      {"smiles": "O=C(O)COc1ccc(Cl)cc1Cl", "outcome": "inactive"},
      {"smiles": "ClC1=C(Cl)C2(Cl)C3C4C=CC(C4)C3C1(Cl)C2(Cl)Cl", "note": "(centres undefined)", "outcome": "inactive"},
      {"smiles": "O=S1OCC2C(CO1)C1(Cl)C(Cl)=C(Cl)C2(Cl)C1(Cl)Cl", "note": "(centres undefined)", "outcome": "inactive"},
      {"smiles": "c1ccc(N=Nc2ccccc2)cc1", "outcome": "inactive"},
      {"smiles": "CCOCN(C(=O)CCl)c1c(C)cccc1CC", "outcome": "inactive"},
      {"smiles": "CNC(=O)O/N=C/C(C)(C)SC", "outcome": "inactive"},
      {"smiles": "CCNc1nc(Cl)nc(NC(C)C)n1", "outcome": "inactive"},
      {"smiles": "C=CCc1ccc(OC)cc1", "outcome": "inactive"},
      {"smiles": "ClC1=C(Cl)C2(Cl)C3C(Cl)C=CC3C1(Cl)C2(Cl)Cl", "note": "(centres undefined)", "outcome": "inactive"},
      {"smiles": "ClC1=C(Cl)C2(Cl)C3C4CC(C5OC45)C3C1(Cl)C2(Cl)Cl", "note": "(centres undefined)", "outcome": "inactive"},
      {"smiles": "ClC(Cl)=C(c1ccc(Cl)cc1)c1ccc(Cl)cc1", "outcome": "inactive"},
      {"smiles": "CCc1cccc(CC)c1N(COC)C(=O)CCl", "outcome": "inactive"},
      {"smiles": "C/C=C/c1ccc2c(c1)OCO2", "outcome": "inactive"},
      {"smiles": "C=CCc1ccc2c(c1)OCO2", "outcome": "inactive"},
      {"smiles": "COP(=S)(OC)Oc1ccc([N+](=O)[O-])cc1", "outcome": "inactive"}
    ]},
    {"assay": "Cellular Toxicity (caspase-3) Mesangial (AID 660);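 further: cells exposed to compound for 16 h before the caspase read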", "settings": "mesangial cells, normalized: DMSO 0%, 100 µM tamoxifen 100%; series mostly up to 91.7 µM", "in_short": "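Concentration-response qHTS: compound-induced rise in caspase 3/7 luminescence in human mesangial cells after 16 h, normalized to DMSO and 100 uM tamoxifen controls.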", "values": [
      {"smiles": "O=C(O)COc1ccc(Cl)cc1Cl", "outcome": "inactive"},
      {"smiles": "ClC1=C(Cl)C2(Cl)C3C4C=CC(C4)C3C1(Cl)C2(Cl)Cl", "note": "(centres undefined)", "outcome": "inactive"},
      {"smiles": "O=S1OCC2C(CO1)C1(Cl)C(Cl)=C(Cl)C2(Cl)C1(Cl)Cl", "note": "(centres undefined)", "outcome": "inactive"},
      {"smiles": "c1ccc(N=Nc2ccccc2)cc1", "outcome": "inactive"},
      {"smiles": "CCOCN(C(=O)CCl)c1c(C)cccc1CC", "outcome": "inactive"},
      {"smiles": "CNC(=O)O/N=C/C(C)(C)SC", "outcome": "inactive"},
      {"smiles": "CCNc1nc(Cl)nc(NC(C)C)n1", "outcome": "inactive"},
      {"smiles": "C=CCc1ccc(OC)cc1", "outcome": "inactive"},
      {"smiles": "ClC1=C(Cl)C2(Cl)C3C(Cl)C=CC3C1(Cl)C2(Cl)Cl", "note": "(centres undefined)", "outcome": "inactive"},
      {"smiles": "ClC1=C(Cl)C2(Cl)C3C4CC(C5OC45)C3C1(Cl)C2(Cl)Cl", "note": "(centres undefined)", "outcome": "inactive"},
      {"smiles": "ClC(Cl)=C(c1ccc(Cl)cc1)c1ccc(Cl)cc1", "outcome": "inactive"},
      {"smiles": "CCc1cccc(CC)c1N(COC)C(=O)CCl", "outcome": "inactive"},
      {"smiles": "C/C=C/c1ccc2c(c1)OCO2", "outcome": "inactive"},
      {"smiles": "C=CCc1ccc2c(c1)OCO2", "outcome": "inactive"},
      {"smiles": "COP(=S)(OC)Oc1ccc([N+](=O)[O-])cc1", "outcome": "inactive"}
    ]}
  ]
}
